Laboratory results as given in PubChem BioAssay AID1159580 (chemical genetic matrix, 2015).
About 2,000 (36%) of roughly 5,500 compounds were called active. Another 18% or so got no clear call; they are omitted. Cut-off read from the data, not from the text of the source: active = normalized growth mostly below about 0.91 (no sharp cut-off); inconclusive = no clear call, values can overlap the other calls; inactive = mostly above about 0.92. The list shows a part of the results.

Test: chemical genetic growth profiling, strain panel (AID 1159580);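 note: tested at 20 µM; growth read once vehicle control cultures reached saturation at 30 °C; 1 = growth at the plate median or of vehicle wells; lower values mean less growth of the strain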
Details: growth OD

Measured: normalized growth

CC(C(=O)O)c1ccc(C(=O)c2cccs2)cc1 (stereo not drawn)
inactive: S. cerevisiae deletion strains, locus YKL009W, strain mrt4, active compounds read low 1.02 | S. cerevisiae deletion strains, locus YKL068W, active compounds read low 1.01 | S. cerevisiae deletion strains, locus YKL085W, strain MDH1 (second series), active compounds read low 0.983 | S. cerevisiae deletion strains, locus YKL085W, strain MDH1, active compounds read low 0.983 | S. cerevisiae deletion strains, locus YKL160W, strain elf1, active compounds read low 0.992 | S. cerevisiae deletion strains, locus YKL190W, strain CNB1, active compounds read low 1 | S. cerevisiae deletion strains, locus YKR001C, strain vps1, active compounds read low 1.01 | S. cerevisiae deletion strains, locus YKR026C, strain gcn3, active compounds read low 0.987 | S. cerevisiae deletion strains, locus YKR091W, strain srl3, active compounds read low 1.01 | S. cerevisiae deletion strains, locus YLL001W, strain dnm1, active compounds read low 0.995 | S. cerevisiae deletion strains, locus YLL026W, active compounds read low 0.99 | S. cerevisiae deletion strains, locus YLL041C, strain sdh2, active compounds read low 0.996 | S. cerevisiae deletion strains, locus YLR027C, strain aat2, active compounds read low 1.01 | S. cerevisiae deletion strains, locus YLR039C, strain RIC1, active compounds read low 1.01 | S. cerevisiae deletion strains, locus YLR058C, strain SHM2, active compounds read low 1.01 | S. cerevisiae deletion strains, locus YLR102C, strain apc9, active compounds read low 1.01 | S. cerevisiae deletion strains, locus YLR113W, strain HOG1, active compounds read low 0.968 | S. cerevisiae deletion strains, locus YLR221C, strain rsa3, active compounds read low 0.991 | S. cerevisiae deletion strains, locus YLR258W, strain gsy2, active compounds read low 1 | S. cerevisiae deletion strains, locus YLR262C, strain YPT6 (second series), active compounds read low 0.951 | S. cerevisiae deletion strains, locus YLR262C, strain YPT6, active compounds read low 1 | S. cerevisiae deletion strains, locus YLR268W, strain sec22, active compounds read low 1.01 | S. cerevisiae deletion strains, locus YLR320W, strain mms22, active compounds read low 1 | S. cerevisiae deletion strains, locus YLR330W, strain CHS5, active compounds read low 0.999 | S. cerevisiae deletion strains, locus YLR342W, strain FKS1 (second series), active compounds read low 1 | S. cerevisiae deletion strains, locus YLR342W, strain FKS1, active compounds read low 1 | S. cerevisiae deletion strains, locus YLR357W, strain rsc2, active compounds read low 0.967 | S. cerevisiae deletion strains, locus YLR370C, strain arc18, active compounds read low 0.998 | S. cerevisiae deletion strains, locus YLR371W, strain rom2, active compounds read low 1.02 | S. cerevisiae deletion strains, locus YLR384C, strain iki3, active compounds read low 1.01 | S. cerevisiae deletion strains, locus YLR418C, strain cdc73, active compounds read low 1.03 | S. cerevisiae deletion strains, locus YML016C, strain PPZ1, active compounds read low 1.01 | S. cerevisiae deletion strains, locus YML032C, strain rad52, active compounds read low 1.02 | S. cerevisiae deletion strains, locus YML120C, strain ndi1, active compounds read low 1 | S. cerevisiae deletion strains, locus YML124C, strain tub3, active compounds read low 1.02 | S. cerevisiae deletion strains, locus YMR058W, strain fet3, active compounds read low 1.02 | S. cerevisiae deletion strains, locus YMR078C, strain ctf18, active compounds read low 1.02 | S. cerevisiae deletion strains, locus YMR125W, strain sto1, active compounds read low 0.976 | S. cerevisiae deletion strains, locus YMR129W, active compounds read low 0.985 | S. cerevisiae deletion strains, locus YMR205C, strain PFK2, active compounds read low 0.965 | S. cerevisiae deletion strains, locus YMR223W, strain ubp8, active compounds read low 1.02 | S. cerevisiae deletion strains, locus YMR231W, strain pep5, active compounds read low 0.991 | S. cerevisiae deletion strains, locus YMR263W, strain SAP30, active compounds read low 1 | S. cerevisiae deletion strains, locus YMR307W, strain GAS1, active compounds read low 0.997 | S. cerevisiae deletion strains, locus YNL067W, strain RPL9B, active compounds read low 1 | S. cerevisiae deletion strains, locus YNL071W, strain lat1, active compounds read low 1 | S. cerevisiae deletion strains, locus YNL153C, strain GIM3, active compounds read low 1 | S. cerevisiae deletion strains, locus YNL183C, strain NPR1, active compounds read low 0.949 | S. cerevisiae deletion strains, locus YNL209W, strain ssb2, active compounds read low 1.01 | S. cerevisiae deletion strains, locus YNL233W, strain BNI4, active compounds read low 1 | S. cerevisiae deletion strains, locus YNL248C, strain rpa49, active compounds read low 1.02 | S. cerevisiae deletion strains, locus YNL250W, strain rad50, active compounds read low 1.01 | S. cerevisiae deletion strains, locus YNL271C, strain bni1, active compounds read low 1.02 | S. cerevisiae deletion strains, locus YNL298W, strain CLA4, active compounds read low 1.02 | S. cerevisiae deletion strains, locus YNL307C, strain MCK1, active compounds read low 1.02 | S. cerevisiae deletion strains, locus YNL322C, strain KRE1 (second series), active compounds read low 0.994 | S. cerevisiae deletion strains, locus YNR049C, strain mso1, active compounds read low 0.998 | S. cerevisiae deletion strains, locus YNR052C, strain pop2, active compounds read low 1.01 | S. cerevisiae deletion strains, locus YOL006C, strain TOP1, active compounds read low 0.978 | S. cerevisiae deletion strains, locus YOL012C, strain htz1 0.883 | S. cerevisiae deletion strains, locus YOL147C, strain pex11, active compounds read low 1.01 | S. cerevisiae deletion strains, locus YOR001W, strain rrp6, active compounds read low 1.01 | S. cerevisiae deletion strains, locus YOR061W, strain CKA2, active compounds read low 1.01 | S. cerevisiae deletion strains, locus YOR069W, strain VPS5, active compounds read low 1 | S. cerevisiae deletion strains, locus YOR070C, strain gyp1, active compounds read low 1 | S. cerevisiae deletion strains, locus YOR080W, strain dia2, active compounds read low 0.988 | S. cerevisiae deletion strains, locus YOR083W, strain WHI5, active compounds read low 1 | S. cerevisiae deletion strains, locus YOR106W, strain vam3, active compounds read low 0.995 | S. cerevisiae deletion strains, locus YOR136W, strain idh2, active compounds read low 1.02 | S. cerevisiae deletion strains, locus YOR144C, strain elg1, active compounds read low 1.02 | S. cerevisiae deletion strains, locus YOR184W, strain ser1, active compounds read low 1.02 | S. cerevisiae deletion strains, locus YOR231W, strain MKK1, active compounds read low 0.993 | S. cerevisiae deletion strains, locus YOR265W, strain rbl2, active compounds read low 0.992 | S. cerevisiae deletion strains, locus YOR270C, strain vph1, active compounds read low 0.997 | S. cerevisiae deletion strains, locus YOR290C, strain snf2, active compounds read low 1.01 | S. cerevisiae deletion strains, locus YOR316C, strain cot1, active compounds read low 1.02 | S. cerevisiae deletion strains, locus YPL051W, strain arl3, active compounds read low 0.989 | S. cerevisiae deletion strains, locus YPL055C, strain LGE1, active compounds read low 1.02 | S. cerevisiae deletion strains, locus YPL078C, strain atp4, active compounds read low 0.983 | S. cerevisiae deletion strains, locus YPL106C, strain sse1, active compounds read low 0.979 | S. cerevisiae deletion strains, locus YPL240C, strain hsp82, active compounds read low 0.992 | S. cerevisiae deletion strains, locus YPL256C, strain CLN2, active compounds read low 1.02 | S. cerevisiae deletion strains, locus YPR119W, strain clb2, active compounds read low 1.01 | S. cerevisiae deletion strains, locus YPR141C, strain kar3, active compounds read low 1.01 | S. cerevisiae deletion strains, locus YPR163C, strain tif3, active compounds read low 1.02 | S. cerevisiae deletion strains, locus YPR167C, strain met16, active compounds read low 1.02 | S. cerevisiae deletion strains, strain wtn01, active compounds read low 1.01 | S. cerevisiae strains, strain wild type, active compounds read low 1
